Laboratory results from PubChem BioAssay (NCATS).
Records with an inconclusive call do not appear. Values without a mark were called inactive. Activity calls are given as the source filed them. Calls follow the shape of the dose curve; as a rule, active = well fitted inhibition curve with a large enough effect; inconclusive = small, poorly fitted or top-dose-only effect; inactive = no such curve, though single readings can be large or run the other way.

Assay: Tertiary RLuc qRT-PCR qHTS assay for Zika virus inhibitors (AID 1347169); also: nearly all actives have a fitted effect of over 55% in size; as to activity change, negative = inhibition: top concentration of the series differs between compounds
Settings: infected Vero cells, reporter luminescence, 48-72 h; series mostly up to 45.9 µM; activity change, negative = inhibition: at the top concentration
Text: Avindra Nath, Ph.D., National Institute of Neurological Disorders and Stroke (NINDS), Bethesda, MD
Radhakrishnan Padmanabhan, Ph.D., Georgetown University (GU), Washington D.C.
Zika Virus causes congenital defects, including microcephaly and is associated with Guillain-Barre syndrome, eningoencephalitis and myelitis in infected adult. […] Using a target-based approach, we hope to establish a screening paradigm to uncover novel, cell-active NS2B-NS3 protease (Zika Virus) specific inhibitors from NCATS' collection of small molecules using qHTS.
Four assay panel was created to identify potential Zika Virus inhibitors. Namely, (1) GU unlinked NS2B-NS3 AMC tagged protease qHTS, (2) GU unlinked NS2B-NS3 Rhodamine tagged protease qHTS, (3) NINDS linked NS2B-NS3 AMC tagged protease qHTS, (4) NINDS linked NS2B-NS3 Rhodamine tagged protease qHTS. Identified inhibitors were re-acquired and tested against secondary confirmatory, orthogonal, and counterscreens to exclude nonspecific inhibition.
Early Translation Branch (ETB)
National Center for Advancing Translational Sciences (NCATS), Rockville, MD
National Institute of Health (NIH), Bethesda, Maryland
1536-well recombinant virus ZIKV-RLuc (Cambodian) Assay:
For a follow-up assay, we adapted a high throughput orthogonal assay in 1536-well plate format to use the recombinant virus ZIKV-RLuc, in Vero cells. Briefly, three microL of Vero cells derived from a green monkey cell line, were dispensed Multidrop Dispenser into a solid bottom white 1,536-well plate at a concentration of 1,000 cells per well. The plate was incubated overnight in a CO2 incubator at 37 degrees C. Compounds were delivered as a 23 nL DMSO solution by Kalypsys pintool transfer. Following compound transfer, 2 microL of ZIKV-RLuc was added at an MOI of 1-2 and incubated in a CO2 incubator for 48-72 hrs at 37 degrees C. After sufficient incubation of infected cells in test plates, live cell Renilla luciferase substrate (Promega) was added. The luminescence signal was measured after 1-1.5 hrs exposure to substrate in ViewLux reader.
% is scaled to controls: 0 for no effect and ±100 for the full control effect; potency is read from the fitted curve at half-maximal effect.

| Structure (SMILES) | Potency | activity change, negative = inhibition |
| --- | --- | --- |
| COC1C(O)C(C)O[C@@H](OC2CC[C@@]3(C)C4CC[C@]5(C)C(C6=CC(=O)OC6)CC[C@@]5(O)C4CC[C@@H]3C2)C1O (stereo partly specified) | 0.0658 µM (active) | – |
| CNc1ccc2oc(C[C@H]3O[C@@]4(CC[C@H]3C)O[C@H](C(C)C(=O)c3ccc[nH]3)[C@H](C)C[C@H]4C)nc2c1C(=O)O (stereo partly specified) | 0.658 µM (active) | – |
| CC(C)OC(=O)Nc1ccccc1 | – | 6.88% [at 89.2 µM] |
| C[C@H]1[C@H]2Cc3ccc(O)cc3[C@]1(C)CCN2CCc1ccccc1 | 47.5 µM (active) | – |
| CC(C)=CCC[C@]1(C)C=Cc2c(O)c3c(c(CC=C(C)C)c2O1)O[C@]12C(=C[C@@H]4CC1C(C)(C)O[C@@]2(C/C=C(/C)C(=O)O)C4=O)C3=O | 2.94 µM (active) | – |
| CN1CC[C@@]23CCCC[C@@H]2[C@@H]1Cc1ccc(O)cc13 | – | -15.8% |
| C=CCN1CCC2(C)c3cc(O)ccc3C[C@H]1[C@H]2C | – | -10.3% |
| O=c1c(O)c(-c2ccc(O)c(O)c2)oc2c(O)c(O)cc(O)c12 | – | 35.9% [at 5.25 µM] |
| CC1OC(O[C@H]2C[C@@H](O)[C@]3(CO)[C@H]4[C@H](O)C[C@]5(C)[C@@H](C6=CC(=O)OC6)CC[C@]5(O)[C@@H]4CC[C@]3(O)C2)C(O)C(O)C1O (stereo partly specified) | 0.147 µM (active) | – |
| C=CCN1CCC2(C)c3cc(O)ccc3CC1C2C (stereo unspecified) | – | 17.7% |
| Clc1cncc(N2CCNCC2)n1 | inactive | – |
| COC(=O)c1cc2c(cn1)[nH]c1ccccc12 | – | -28.4% |
| CC1O[C@@H](O[C@@H]2C(O)C[C@H](O[C@@H]3C(O)C[C@@H](OC4CC[C@@]5(C)C6CC[C@]7(C)C(C8=CC(=O)OC8)CC[C@@]7(O)C6CC[C@@H]5C4)OC3C)OC2C)CC(O)[C@H]1O (stereo partly specified) | 0.208 µM (active) | – |
| CN1CC[C@@]23CCCCC2C1Cc1ccc(O)cc13 (stereo partly specified) | – | 11% |
| C[C@H]1O[C@@H](O[C@H]2[C@@H](O)C[C@@H](O[C@H]3[C@@H](O)C[C@H](O[C@H]4CC[C@@]5(C)[C@H](CC[C@@H]6[C@@H]5CC[C@]5(C)[C@@H](C7=CC(=O)OC7)CC[C@]65O)C4)O[C@@H]3C)O[C@@H]2C)C[C@H](O)[C@@H]1O | 0.0537 µM (active) | – |
| CO[C@H]1[C@@H](O)CC(OC2[C@@H](O)CC(OC3[C@@H](O)C[C@H](OC4CC[C@@]5(C)C(CCC6C5CC(O)[C@]5(C)[C@H](C7=CC(=O)OC7)CCC65O)C4)O[C@@H]3C)O[C@@H]2C)O[C@@H]1C (stereo partly specified) | 0.24 µM (active) | – |
| Ic1cncc(OC[C@@H]2CCN2)c1 | – | -0.461% |
| CC(C)=CCCC1(C)C=Cc2c(O)c3c(c(CC=C(C)C)c2O1)OC12C(=CC4CC1C(C)(C)OC2(C/C=C(/C)C(=O)O)C4O)C3=O (stereo unspecified) | 5.87 µM (active) | – |
| CN(C(=O)Cc1ccc(Cl)c(Cl)c1)[C@@H](CN1CCCC1)c1cccc(OCC(=O)O)c1 | – | 8.24% |
| C[C@H]1O[C@@H](O[C@H]2[C@@H](O)C[C@H](O[C@H]3[C@@H](O)C[C@H](O[C@H]4CC[C@]5(C)C6CC[C@]7(C)[C@@H](C8=CC(=O)OC8)CC[C@]7(O)C6CC[C@@H]5C4)O[C@@H]3C)O[C@@H]2C)C[C@H](O)[C@@H]1O (stereo partly specified) | 0.147 µM (active) | – |
| C[C@@H]1O[C@@H](O[C@H]2C[C@@H](O)[C@]3(CO)C4C(CC[C@]3(O)C2)[C@@]2(O)CC[C@H](C3=CC(=O)OC3)[C@@]2(C)C[C@H]4O)[C@H](O)[C@H](O)[C@H]1O (stereo partly specified) | 0.234 µM (active) | – |
